Several values for one entry are separate records, joined by “and”; a condition that tells them apart may be missing. Equal entries are not always repeated. Peptide text beside a SMILES is read from it. * marks the point of attachment. CH2Cl = ClC*
test: viability loss with induced miR-34 in A549 – imaging, A549 dox-inducible miR-34, nuclei and caspase counts, primary screen (AID 1347080); conditions: A549 miR-34 inducible, Hoechst nuclei count, 48 h; measured here: total cells with miR-34 induction; stronger effect = lower value; further: test concentration not given here

| Compound | cell count |
| --- | --- |
| CCCCCCC(=O)O[C@H]1CC[C@H]2[C@@H]3C[C@H](O)C4=CC(=O)CC[C@]4(C)[C@H]3CC[C@]12C | 5330 |
| CO[C@@H]1C[C@@H](C[C@H]2CC[C@H](C)[C@H]([C@@H](C)C(=O)O)O2)O[C@]2(O[C@](C)([C@H]3CC[C@@](C)([C@@H]4O[C@@H]([C@H]5O[C@@](O)(CO)[C@H](C)C[C@@H]5C)C[C@@H]4C)O3)C[C@H]2C)[C@@H]1C | 1790 |
| C[C@@]1(CO)[C@H](O)CC[C@@]2(C)[C@H]1CC[C@H]1C[C@@H]3C[C@@]12CC[C@]3(O)CO | 2420 |
| CCOC(=O)CN1C(=O)CC(C[C@@H](O)C2C[C@@H](C)C[C@H](C)C2=O)CC1=O (stereo not given in full) | 4960 |
| COc1ccc(/C=C/C(=O)CC(=O)/C=C/c2ccc(OC)c(OC)c2)cc1OC | 5430 |

same assay, conditions: A549 miR-34 inducible, Hoechst nuclei count, 48 h; measured here: total cells without miR-34 induction

| Compound | cell count |
| --- | --- |
| N[C@H]1C[C@@H]1c1ccccc1 | 9180 and 10500 |
| O=C(NCCN1CCC2(CC1)C(=O)NCN2c1ccccc1)c1ccc2ccccc2c1 | 5940 |
| CCCCC/C=C\C/C=C\C/C=C\C/C=C\CCCC(=O)Nc1ccc2c(C)cc(=O)oc2c1 | 5510 |
| C=C1[C@@H](C)[C@H]2[C@H](Cc3ccccc3)NC(=O)[C@]23OC(=O)/C=C/[C@H](O)CCC[C@@H](C)C/C=C/[C@H]3[C@@H]1O | 1060 |
| CCNC(=O)[C@H]1O[C@@H](n2cnc3c(N)ncnc32)[C@@H](O)C1O (stereo not given in full) | 6360 |
| CCCCC/C=C\C/C=C\C/C=C\C/C=C\CCCC(=O)NCCc1c[nH]c2ccc(O)cc12 | 5630 |
| CCCC[C@@H](C)C(OC(=O)C[C@@H](CC(=O)O)C(=O)O)C(C[C@@H](C)C[C@H](O)CCCC[C@@H](O)C[C@H](O)[C@H](C)N)OC(=O)C[C@@H](CC(=O)O)C(=O)O (stereo not given in full) | 5780 |
| CCCCC/C=C\C/C=C\C/C=C\C/C=C\CCCC(=O)NOCCO | 5910 |
| O=C(CCC/C=C\C[C@@H]1[C@@H](/C=C/[C@@H](O)COc2cccc(C(F)(F)F)c2)[C@H](O)C[C@@H]1O)NC(CO)CO | 5370 |
| CC1OC(=O)C(C(C)C)NC(=O)C(C(C)C)OC(=O)C(C(C)C)NC(=O)C(C)OC(=O)C(C(C)C)NC(=O)C(C(C)C)OC(=O)C(C(C)C)NC(=O)C(C)OC(=O)C(C(C)C)NC(=O)C(C(C)C)OC(=O)C(C(C)C)NC1=O (stereo not given) | 1300 |
| CN=C(NS(=O)(=O)c1ccc(Cl)cc1)N1C[C@@H](c2ccccc2)C(c2ccc(Cl)cc2)=N1 | 5940 |
| CCCCC/C=C\C/C=C\C/C=C\C/C=C\CCCC(=O)Nc1ccc(O)cc1C | 5870 |
| CCCC(=O)N[C@H]1CCOC1=O | 6650 |
| Clc1ccc(C2CC3CCC2N3)cn1 (stereo not given) | 6360 |
| COC(=O)[C@@]1(O)CC2OC1(C)n1c3ccccc3c3c4c(c5c6ccccc6n2c5c31)C(=O)NC4 (stereo not given in full) | 2410 |
| C=C(C)[C@@H]1CCC(C)=C[C@H]1c1c(OC)cc(CCCCC)cc1OC | 6160 |
| COC(C/C=C/C=C/CC/C=C\CC(C)/C=C\C(=C/C(=O)O)CC(=O)O)/C(C)=C\C=C(/C)C(=O)O (stereo not given) | 5870 |
| CCCCC/C=C\C/C=C\C/C=C\C/C=C\CCCC(=O)NCC(O)CC(=O)O (stereo not given) | 5070 |
| C=C1[C@@H](C)[C@H]2[C@H](Cc3ccccc3)NC(=O)C23[C@H](OC(C)=O)/C=C/[C@](C)(O)C(=O)[C@@H](C)C/C=C/[C@H]3[C@@H]1O (stereo not given in full) | 762 |
| CCCCC/C=C\C/C=C\C/C=C\C/C=C\CCCC(=O)NC[C@@H](C)O | 6030 |

| Compound | cell count |
| --- | --- |
| COC[C@H]1OC(=O)c2coc3c2[C@@]1(C)C1=C(C3=O)[C@@H]2CCC(=O)[C@@]2(C)C[C@H]1OC(C)=O | 1560 |
| Cn1c2cccc(=O)c-2nc2ccccc21 | 3310 |
| C[C@H](N)C(=O)N[C@@H](C)C(=O)N[C@@H](Cc1ccccc1)C(=O)CCl (H-Ala-Ala-Phe-CH2Cl) | 3680 |
| CO/C1=C\C(C)=C\[C@@H](C)[C@@H](O)[C@@H](C)C/C(C)=C/C=C/[C@H](OC)[C@@H]([C@@H](C)[C@@H](O)[C@H](C)[C@@]2(O)C[C@@H](O)[C@H](C)[C@@H](C(C)C)O2)OC1=O | 2860 |
| CCCCC/C=C\C/C=C\C/C=C\C/C=C\CCCC(=O)NC(CO)CO | 5870 |
| CCCCC/C=C\C/C=C\C/C=C\C/C=C\CCCC(=O)NCc1ccc(O)c(OC)c1 | 3270 and 5460 |
| CCCCC/C=C\C/C=C\C/C=C\C/C=C\CCC(C)C(=O)NCCF (stereo not given) | 4990 |
| C=C(C)[C@H]1O[C@H]2CC[C@@]3(C)[C@@](O)(CC[C@H]4[C@@H]5OC(C)(C)[C@H]6C[C@@H]7C(=C)Cc8c(Cl)cc9[nH]c(c5c9c8[C@@]76O)[C@@]43C)[C@]23O[C@@H]3[C@H]1O | 826 |
| CC(C)CC(NP(=O)(O)OC1OC(C)C(O)C(O)C1O)C(=O)NC(Cc1c[nH]c2ccccc12)C(=O)O (stereo not given) | 9510 |
| CCCCCCCC/C=C\CCCCCCCC(=O)Nc1ccccc1 | 5950 |
| CCCCC/C=C\C/C=C\C/C=C\C/C=C\CCCC(=O)N[C@@H](C)CO | 5940 |
| C[C@]12CCC3c4ccc(OC(=O)N(CCCl)CCCl)cc4CCC3C1CC[C@@H]2O (stereo not given in full) | 1700 |
| CCCCC/C=C\C/C=C\C/C=C\C/C=C\CCCC(=O)N[C@H](C)COP(=O)(O)O | 5460 |
| CCCCC/C=C\C/C=C\C/C=C\C/C=C\CCCC(=O)Nc1ccc([N+](=O)[O-])cc1 | 5630 |
| N#CC(C#N)=NNc1ccc(OC(F)(F)F)cc1 | 1130 |
| CCCCCCC(=O)O[C@H]1CC[C@H]2[C@@H]3C[C@H](O)C4=CC(=O)CC[C@]4(C)[C@H]3CC[C@]12C | 5520 |
| CO[C@@H]1C[C@@H](C[C@H]2CC[C@H](C)[C@H]([C@@H](C)C(=O)O)O2)O[C@]2(O[C@](C)([C@H]3CC[C@@](C)([C@@H]4O[C@@H]([C@H]5O[C@@](O)(CO)[C@H](C)C[C@@H]5C)C[C@@H]4C)O3)C[C@H]2C)[C@@H]1C | 1800 |
| C[C@@]1(CO)[C@H](O)CC[C@@]2(C)[C@H]1CC[C@H]1C[C@@H]3C[C@@]12CC[C@]3(O)CO | 2350 |
| CCOC(=O)CN1C(=O)CC(C[C@@H](O)C2C[C@@H](C)C[C@H](C)C2=O)CC1=O (stereo not given in full) | 4910 |
| COc1ccc(/C=C/C(=O)CC(=O)/C=C/c2ccc(OC)c(OC)c2)cc1OC | 6280 |
